TDP1 cell CPT: qHTS for Inhibitors of human tyrosyl-DNA phosphodiesterase 1 (TDP1): qHTS in cells in presence of CPT; chicken DT40 Tdp1-/-;hTDP1 cells + 20 nM CPT, ATP luminescence, 48 h; Potency, µM (series often up to 46.2 µM), inactives show at the highest dose activity change, negative = growth inhibition, hits mostly inhibitors; 12% of 420,000 active; AID 686979, 2013; note: potency is the fitted concentration of half-maximal effect; nearly all actives have a fitted effect of over 55% in size
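Chicken DT40 Tdp1-/- cells stably complemented with human TDP1 were seeded at 400 cells/well in medium containing 20 nM camptothecin, exposed to pin-transferred compounds, and grown at 37 °C for at least 48 hr. Viability was read as ATP luminescence.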
Six1-Eya2 inh: qHTS Assay for Inhibitors of the Six1/Eya2 Interaction. AlphaScreen GST-Six1/His-Eya2 binding, biochemical; stronger effect = lower value. activity change, % (test concentration not listed). 0.56% of 360,000 active. AID 651725, 2012; in the data active = activity change below about -65%; inconclusive = mostly about -30% to -63%
Target sequence (O00167 whole entry, looked up): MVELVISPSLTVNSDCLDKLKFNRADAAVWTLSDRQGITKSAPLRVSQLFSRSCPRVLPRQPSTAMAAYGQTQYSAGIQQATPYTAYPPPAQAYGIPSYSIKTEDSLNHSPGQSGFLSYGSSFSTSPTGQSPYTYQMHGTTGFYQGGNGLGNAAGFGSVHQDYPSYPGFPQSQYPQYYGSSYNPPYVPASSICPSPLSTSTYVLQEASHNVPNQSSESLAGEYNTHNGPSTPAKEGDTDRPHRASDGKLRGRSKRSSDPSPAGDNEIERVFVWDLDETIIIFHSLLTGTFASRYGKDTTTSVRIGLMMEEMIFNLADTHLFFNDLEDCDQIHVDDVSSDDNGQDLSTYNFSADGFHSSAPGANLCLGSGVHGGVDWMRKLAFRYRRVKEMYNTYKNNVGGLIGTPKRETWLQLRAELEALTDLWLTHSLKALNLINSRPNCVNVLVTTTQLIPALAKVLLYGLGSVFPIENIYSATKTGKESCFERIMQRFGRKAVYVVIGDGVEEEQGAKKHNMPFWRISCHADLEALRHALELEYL
Target sequence (Q15475 whole entry, looked up): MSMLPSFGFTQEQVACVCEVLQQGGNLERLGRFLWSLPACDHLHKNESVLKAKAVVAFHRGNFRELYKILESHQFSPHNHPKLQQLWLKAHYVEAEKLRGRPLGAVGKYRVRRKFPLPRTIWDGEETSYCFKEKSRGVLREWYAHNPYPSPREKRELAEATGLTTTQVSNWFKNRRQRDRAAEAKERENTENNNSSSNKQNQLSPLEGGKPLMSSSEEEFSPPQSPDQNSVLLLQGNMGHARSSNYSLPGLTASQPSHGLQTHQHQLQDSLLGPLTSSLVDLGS
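Six1/Eya2 binding was read as AlphaScreen signal after compounds were pinned into GST-Six1 plus His-tagged Eya2 (5X stock 250/500 nM) in pH 8.0 Tris/NaCl/TCEP buffer, beads added, then incubated 1 h, 37 C, dark.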
TDP1 inh: qHTS Assay for Inhibitors of Tyrosyl-DNA Phosphodiesterase (TDP1); Tyrosyl-DNA phosphodiesterase 1 (Homo sapiens), Q9NUW8; Potency, µM (series often up to 130 µM), for the others: at the highest dose activity change, negative = inhibition, usual class: inhibitors; recombinant TDP1, AlphaScreen DNA substrate cleavage; AID 485290, 2010; 0.28% of 350,000 active; note: potency is the fitted concentration of half-maximal effect; nearly all actives have a fitted effect of over 40% in size
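Compounds were preincubated with Tdp1 (1 nM final) for 15 min at room temperature before substrate (15 nM final) started a 5 min reaction; beads (10 ug/ml final) were then added for 10 min before AlphaScreen detection.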
IL1B secr inh: qHTS for Inhibitors of Inflammasome Signaling: IL-1-beta AlphaLISA Primary Screen; THP-1 LPS/ATP IL-1B secretion, AlphaLISA, 16 h; stronger effect = lower value; activity change, % at 57.5 µM; 4.7% of 360,000 active; in the data active = activity change below about -50%; inconclusive = mostly about -30% to -49%
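Secreted IL-1B measured by AlphaLISA bead assay after 16 h compound exposure of THP-1 cells; compounds (final up to 57.5 uM) added 1 h before LPS (250 ng/mL) and ATP (1.25 mM) stimulation; lower signal means less secretion.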
TDP1 cell noCPT: qHTS for Inhibitors of human tyrosyl-DNA phosphodiesterase 1 (TDP1): qHTS in cells in absence of CPT | DT40 Tdp1-/- hTDP1 cells, no CPT, ATP luminescence, 48 h | Potency, µM (highest dose often 46.2 µM), without a hit: at the top dose activity change, negative = growth inhibition, most hits filed as inhibitors | AID 686978, 2013 | 15% of 420,000 active; note: potency is the fitted concentration of half-maximal effect; nearly all actives have a fitted effect of over 55% in size
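Compound effects on proliferation are scored in DT40 Tdp1-/-;hTDP1 cells in the absence of CPT. ATP levels (CellTiter-Glo luminescence) are recorded after a ≥48 hr, 37 °C incubation.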
CtBP-E1A blk: qHTS Assay for Inhibitors of the CtBP/E1A Interaction. AlphaScreen GST-E1A/His-CtBP binding, 1536-well; stronger effect = lower value. 0.49% of 340,000 active. CtBP / adenovirus E1A interaction (AlphaScreen). activity change, % (concentration not given with the values); in the data active = activity change below about -65%; inconclusive = mostly about -30% to -63%
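Steps: dispense buffer (Tris pH 8.0, NaCl 300 mM, TCEP 1 mM, BSA, Tween 20); add 5X protein mix (GST-E1A, His-CtBP, 125 nM each); pin 23 nL compound; 2 h at 37 °C, dark; add 5X beads (50 ug/mL); 1 h; read.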
An asterisk follows results filed as active; ! = a repeat was not active; [ ] = remark or other dose. Most compounds without a hit are left out; they make up all but 18% or so of the library. Unless noted, calls come from the whole dose curve; as a rule, active = well fitted curve in the direction sought with a large enough effect; inconclusive = small, poorly fitted or top-dose-only effect, or another doubt; inactive = no such curve, though single readings can be large; an effect the other way counts as inactive or inconclusive. % is set by controls: 0 for no effect and ±100 for the full control effect.

Results for Cc1cc(C)n2cc(CSc3ccc(Cl)cc3)nc2n1 ?
TDP1 cell CPT: inconclusive; Six1-Eya2 inh: -2; IL1B secr inh: inconclusive; TDP1 cell noCPT: inconclusive; CtBP-E1A blk: 4

How did COc1cc2cc(Oc3ccc4ccc(=O)oc4c3)c(=O)oc2cc1O[C@@H]1O[C@H](CO)[C@@H](O)[C@H](O)[C@H]1O do in these assays?
TDP1 cell CPT: -7%; Six1-Eya2 inh: -17; TDP1 inh: 25µM*; IL1B secr inh: 22; TDP1 cell noCPT: -3%; CtBP-E1A blk: 2

How did Nc1ccn(C2OC(CO)C(O)C2O)c(=O)n1 (stereo not given) do in these assays?
TDP1 cell CPT: 0.016µM*!; TDP1 inh: 8%[56.1 µM]; TDP1 cell noCPT: 0.012µM*!

What do the screens show for `O=C(NC(c1ccc(-c2ccccc2)cc1)c1cnccn1)C1CCN(CCCOc2ccccc2)CC1` (stereo not given)?
TDP1 cell CPT: 23µM*; Six1-Eya2 inh: -15; IL1B secr inh: -21; TDP1 cell noCPT: 13µM*; CtBP-E1A blk: -20

What do the screens show for `CCCC(=O)N1CCN(c2nc3ccccc3s2)CC1`?
TDP1 cell CPT: inconclusive; Six1-Eya2 inh: 5; TDP1 inh: 0%; IL1B secr inh: 8; TDP1 cell noCPT: -30%

What do the screens show for `COc1cc(C(=O)NCCc2ccccc2)ccc1OCC(=O)N1CCOCC1`?
TDP1 cell CPT: 5%; Six1-Eya2 inh: 3; TDP1 inh: 0%; IL1B secr inh: -7; TDP1 cell noCPT: 26%; CtBP-E1A blk: 0

What do the screens show for `CC(NC(=O)c1ccc(Nc2nc3ccccc3n3nnnc23)cc1)c1ccccc1` (stereo not given)?
TDP1 cell CPT: 13µM*; TDP1 inh: 0%; TDP1 cell noCPT: 7.3µM*

Results for Cc1ccc(C(=O)N/C(=C/c2ccc(-c3ccc([N+](=O)[O-])cc3)o2)C(=O)NCCCN(C)C)cc1 ?
TDP1 cell CPT: 21µM*; Six1-Eya2 inh: -2; TDP1 cell noCPT: 21µM*; CtBP-E1A blk: -7

Results for COc1ccc(-c2cnnn2-c2ccc(NC(=O)c3ccccc3OC)cc2)cc1 ?
TDP1 cell CPT: 21µM*; TDP1 inh: 13%; TDP1 cell noCPT: inconclusive

Results for O=C(CSc1ccc(Cl)cc1)c1ccco1 ?
TDP1 cell CPT: 16µM*; Six1-Eya2 inh: -24; TDP1 inh: -8%; IL1B secr inh: -28; TDP1 cell noCPT: 23µM*; CtBP-E1A blk: 0

What do the screens show for `COC(=O)C/C=C\[C@@H](C)[C@@H](/C=N\O[C@@H](C)c1cn([C@H](CO)Cc2ccccc2)nn1)NS(=O)(=O)c1ccc(C)cc1`?
TDP1 inh: 5%[21 µM]

What do the screens show for `COc1ccc(OCC(=O)N2CCN(c3nnc(-c4ccccc4)c4ccccc34)CC2)cc1`?
TDP1 cell CPT: 16µM*; Six1-Eya2 inh: inconclusive; TDP1 inh: 3%; IL1B secr inh: -66*; TDP1 cell noCPT: 18µM*; CtBP-E1A blk: -6

What do the screens show for `CC(CCc1ccccc1)NC(=O)CN(C)Cc1ccccc1F` (stereo not given)?
TDP1 cell CPT: inconclusive; Six1-Eya2 inh: 1; TDP1 inh: -2%; IL1B secr inh: -74*; TDP1 cell noCPT: inconclusive; CtBP-E1A blk: -3

How did Cc1ccc(NCCC(=O)c2cccc([N+](=O)[O-])c2)c(C)c1 do in these assays?
TDP1 cell CPT: 8.2µM*; Six1-Eya2 inh: inconclusive; TDP1 inh: 14%; IL1B secr inh: -16; TDP1 cell noCPT: 10µM*; CtBP-E1A blk: inconclusive

What do the screens show for `COc1ccccc1/C=C/C(=O)c1c2c(c(C)[nH]c1=O)CCCC2`?
TDP1 cell CPT: inconclusive; Six1-Eya2 inh: 1; TDP1 inh: 7%; IL1B secr inh: -101*; TDP1 cell noCPT: inconclusive; CtBP-E1A blk: 12

How did Nc1nc2nn(-c3ccccc3)nc2c(=O)[nH]1 do in these assays?
TDP1 cell CPT: -13%; Six1-Eya2 inh: inconclusive; TDP1 inh: 1%; IL1B secr inh: 20; TDP1 cell noCPT: inconclusive

What do the screens show for `Clc1cccc(Cl)c1Cn1c(-c2cccnc2Cl)nc2ccccc21`?
TDP1 cell CPT: inconclusive; Six1-Eya2 inh: -2; TDP1 inh: 4%; IL1B secr inh: -6; TDP1 cell noCPT: inconclusive; CtBP-E1A blk: -3

What do the screens show for `COc1ccc(NC(=O)c2cc(-c3ccc(F)cc3OC)n[nH]2)c(OC)c1`?
TDP1 cell CPT: 16µM*; Six1-Eya2 inh: -10; TDP1 cell noCPT: 15µM*; CtBP-E1A blk: 5

How did C=CCn1c(CCNC(=O)c2cccs2)nnc1SCC(=O)c1ccc(Br)cc1 do in these assays?
TDP1 cell CPT: inconclusive; Six1-Eya2 inh: -3; TDP1 inh: 5%; IL1B secr inh: -9; TDP1 cell noCPT: inconclusive; CtBP-E1A blk: 1

What do the screens show for `Cc1cc(C(=O)OCC(=O)Nc2ccccc2F)c(C)o1`?
TDP1 cell CPT: -4%; Six1-Eya2 inh: 2; TDP1 inh: 6%; IL1B secr inh: -16; TDP1 cell noCPT: -20%; CtBP-E1A blk: 0

Results for Cc1ccc(-c2csc3nc[nH]c(=O)c23)cc1C ?
TDP1 cell CPT: -1%; Six1-Eya2 inh: 4; TDP1 inh: 4%; IL1B secr inh: -8; TDP1 cell noCPT: -2%; CtBP-E1A blk: 2

What do the screens show for `COc1cccc(C(=O)Nc2nc3c(s2)CCCC3)c1`?
TDP1 cell CPT: inconclusive; TDP1 inh: 7%; TDP1 cell noCPT: inconclusive

How did Cc1ccccc1CNC(=O)c1cnc2sc(N3CCC(C)CC3)nn2c1=O do in these assays?
TDP1 cell CPT: -23%; TDP1 inh: -3%; TDP1 cell noCPT: -27%

Results for NC(=O)c1oc2ccccc2c1NC(=O)c1nc2ccccc2s1 ?
TDP1 cell CPT: -12%; Six1-Eya2 inh: -16; TDP1 inh: 79µM*; IL1B secr inh: 13; TDP1 cell noCPT: -18%; CtBP-E1A blk: 0

What do the screens show for `COc1ccc(-c2noc(CSc3nnc(CCc4ccccc4)n3-c3ccccc3)n2)cc1OC`?
TDP1 cell CPT: 15µM*; Six1-Eya2 inh: -8; TDP1 inh: 4%; IL1B secr inh: -10; TDP1 cell noCPT: 16µM*; CtBP-E1A blk: -5

Results for Cc1ccccc1NC(=O)CSc1cn(CC(=O)N2CCCC2)c2ccccc12 ?
TDP1 cell CPT: inconclusive; TDP1 inh: -3%; TDP1 cell noCPT: inconclusive

What do the screens show for `CCOc1ccccc1C1N=C(N)Nc2nc3ccccc3n21` (stereo not given)?
TDP1 cell CPT: 6%; TDP1 inh: 3%; TDP1 cell noCPT: -3%

What do the screens show for `Cc1ccc(NC(=O)CN(C)C(=O)c2ccc(-n3cncn3)c([N+](=O)[O-])c2)cc1`?
TDP1 cell CPT: -10%; Six1-Eya2 inh: -1; IL1B secr inh: -10; TDP1 cell noCPT: 0%; CtBP-E1A blk: 5

Bioassay records as filed in PubChem.
